{"source": "paper PMC4336329", "about": "(PLoS ONE, 2015)", "note": "About 14,000 (4.5%) of roughly 310,000 compounds showed an effect of 50% or more. The effect is printed as a negative number. The sample as a whole holds a higher share of strong results than the screen did.", "data": [{"target": "human ether-à-go-go-related gene (hERG) potassium channel (human, UniProt Q12809)", "sequence (Q12809 whole entry, looked up)": "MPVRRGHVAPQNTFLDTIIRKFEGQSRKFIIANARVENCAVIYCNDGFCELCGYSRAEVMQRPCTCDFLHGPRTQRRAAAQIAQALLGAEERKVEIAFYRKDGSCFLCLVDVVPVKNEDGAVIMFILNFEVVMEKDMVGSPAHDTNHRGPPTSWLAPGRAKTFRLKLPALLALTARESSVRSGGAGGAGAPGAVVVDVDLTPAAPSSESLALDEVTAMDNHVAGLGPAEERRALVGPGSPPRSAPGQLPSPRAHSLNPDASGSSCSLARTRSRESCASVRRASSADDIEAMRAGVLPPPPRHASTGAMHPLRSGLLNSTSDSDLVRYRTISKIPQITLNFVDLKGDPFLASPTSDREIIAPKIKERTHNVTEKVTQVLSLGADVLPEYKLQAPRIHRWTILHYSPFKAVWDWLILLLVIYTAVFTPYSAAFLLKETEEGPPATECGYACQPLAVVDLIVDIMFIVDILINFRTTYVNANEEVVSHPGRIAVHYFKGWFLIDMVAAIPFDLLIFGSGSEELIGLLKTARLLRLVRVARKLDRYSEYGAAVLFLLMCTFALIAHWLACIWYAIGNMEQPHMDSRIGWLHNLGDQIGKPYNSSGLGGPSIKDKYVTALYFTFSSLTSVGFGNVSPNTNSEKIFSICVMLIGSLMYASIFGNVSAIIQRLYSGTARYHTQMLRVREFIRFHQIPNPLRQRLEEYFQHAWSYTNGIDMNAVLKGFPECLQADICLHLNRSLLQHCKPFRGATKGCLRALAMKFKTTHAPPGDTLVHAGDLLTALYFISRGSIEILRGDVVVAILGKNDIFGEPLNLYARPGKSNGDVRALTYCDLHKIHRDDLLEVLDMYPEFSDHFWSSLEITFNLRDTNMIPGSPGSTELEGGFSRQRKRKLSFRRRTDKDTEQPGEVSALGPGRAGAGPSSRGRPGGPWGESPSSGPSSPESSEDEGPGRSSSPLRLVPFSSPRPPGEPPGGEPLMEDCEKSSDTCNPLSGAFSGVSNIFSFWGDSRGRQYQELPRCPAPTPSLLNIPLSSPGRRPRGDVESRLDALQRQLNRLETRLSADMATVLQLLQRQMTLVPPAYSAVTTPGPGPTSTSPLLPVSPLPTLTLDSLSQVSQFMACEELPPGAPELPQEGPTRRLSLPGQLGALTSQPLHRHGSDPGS", "experiment": "primary screen, population patch clamp on CHO cells stably expressing hERG; higher = less effect of the substance", "units": {"hERG current change (%, negative = inhibition) at 10uM": "%"}, "values": [{"compound": "CC1Cc2ccccc2N1C(=O)CSc1nc2c(c(=O)n(C)c(=O)n2C)n1Cc1ccccc1", "note": "(stereo not drawn);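 note: peak tail current of the secondary pulse compared with the same well before compound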", "hERG current change (%, negative = inhibition) at 10uM": -33.7}, {"compound": "O=C(CCC1CCCN(C(=O)c2ccncc2)C1)NCc1ccc(F)c(F)c1", "note": "(stereo not drawn)", "hERG current change (%, negative = inhibition) at 10uM": -1.99}, {"compound": "Cc1onc(C(=O)N2CCOCC2)c1[N+](=O)[O-]", "hERG current change (%, negative = inhibition) at 10uM": 19.8}, {"compound": "COc1ccc(C(=O)N2CCN(c3ccccn3)CC2)cc1", "hERG current change (%, negative = inhibition) at 10uM": 3.55}, {"compound": "COc1ccc2c(c1)CC/C(=C\\c1ccc(C)o1)C2=O", "hERG current change (%, negative = inhibition) at 10uM": 8.29}, {"compound": "CN(CC(=O)Nc1ccc(F)cc1)C(=O)c1cc(-c2ccco2)nc2ccccc12", "hERG current change (%, negative = inhibition) at 10uM": -32.5}, {"compound": "CCC(=O)Nc1cccc(C(=O)/C=C/c2cccs2)c1", "hERG current change (%, negative = inhibition) at 10uM": -3.34}, {"compound": "CCc1ccc(-c2nc(C(N)=O)c3[nH]c(=O)n(-c4ccccc4OC)c3n2)cc1", "hERG current change (%, negative = inhibition) at 10uM": -0.102}, {"compound": "O=C(Nc1ccccc1Cl)c1ccc2c(=O)n3c(nc2c1)CCC3", "hERG current change (%, negative = inhibition) at 10uM": -6.14}, {"compound": "COC(=O)N/N=C/c1cc(Cl)cc(Cl)c1OCc1ccc(F)cc1", "hERG current change (%, negative = inhibition) at 10uM": 3.82}, {"compound": "COc1ccccc1C1CCN(Cc2ccc(Cl)cc2Cl)CC1", "hERG current change (%, negative = inhibition) at 10uM": 11.1}, {"compound": "O=C(Cc1csc(NC(=O)c2ccccc2)n1)NO", "hERG current change (%, negative = inhibition) at 10uM": 8.93}, {"compound": "COc1nc(-c2ccccc2)ccc1-c1noc(C)n1", "hERG current change (%, negative = inhibition) at 10uM": -5.52}, {"compound": "Cc1c(C(=O)OC(C)C)sc(NC(=O)c2cccnc2)c1C#N", "hERG current change (%, negative = inhibition) at 10uM": 18.3}, {"compound": "CCOC(=O)c1cc(C)sc1NC(=O)CSc1nccn1C", "hERG current change (%, negative = inhibition) at 10uM": -19.9}, {"compound": "Fc1ccc(N2CCN(Cc3nnc(-c4ccccc4)o3)CC2)cc1", "hERG current change (%, negative = inhibition) at 10uM": -11.9}, {"compound": "CC(C)(C)OC(=O)N[C@@H](Cc1c[nH]c2ccccc12)c1nnc(SCC(N)=O)o1", "hERG current change (%, negative = inhibition) at 10uM": -3.96}, {"compound": "O=C(Cc1ccccc1)NNC(=S)NC(=O)c1cccnc1", "hERG current change (%, negative = inhibition) at 10uM": 14.7}, {"compound": "Cn1c(=O)c2c(nc(-n3ccnc3)n2Cc2ccc([N+](=O)[O-])cc2)n(C)c1=O", "hERG current change (%, negative = inhibition) at 10uM": -43.7}, {"compound": "COc1ccc(CNC(=O)CCC(=O)N2CCN(C(C)=O)CC2)cc1", "hERG current change (%, negative = inhibition) at 10uM": 14.3}, {"compound": "CCN(CC(=O)Nc1c(F)cccc1F)C(=O)CSc1nc2ccccc2o1", "hERG current change (%, negative = inhibition) at 10uM": -1.64}, {"compound": "O=C(Cn1c(=O)n(Cc2ccc(F)cc2)c(=O)c2ccccc21)NCC1CCCO1", "note": "(stereo not drawn)", "hERG current change (%, negative = inhibition) at 10uM": -2.66}, {"compound": "CC(C)CNC1=CC(=O)CC(c2ccco2)C1", "note": "(stereo not drawn)", "hERG current change (%, negative = inhibition) at 10uM": 6.11}, {"compound": "O=C(Cc1ncc(C(F)(F)F)cc1Cl)N1CCN(c2ccccn2)CC1", "hERG current change (%, negative = inhibition) at 10uM": -17.2}, {"compound": "Cc1cc(N2CCN(c3ccccn3)CC2)n2nc(C)nc2n1", "hERG current change (%, negative = inhibition) at 10uM": -51.4}, {"compound": "CCN(CC)CCNCc1ccc(Br)cc1OCC(=O)NCc1ccccc1.Cl", "hERG current change (%, negative = inhibition) at 10uM": -67.2}, {"compound": "COCCn1c(-c2ccc(F)cc2)nc2oc3cc(OC)ccc3c(=O)c2c1=O", "hERG current change (%, negative = inhibition) at 10uM": -19.6}, {"compound": "N=c1c2c(-c3ccccc3)c(-c3ccccc3)n(Cc3ccco3)c2ncn1CCCO", "hERG current change (%, negative = inhibition) at 10uM": -68.5}, {"compound": "CCN(CC)C(=O)C(=O)c1cccn1-c1ccc(C#N)cc1", "hERG current change (%, negative = inhibition) at 10uM": -18.8}, {"compound": "O=[N+]([O-])c1ccccc1-c1cc(-c2ccccc2)cc(-c2ccccc2)[n+]1Cc1ccccc1Cl.[O-][Cl+3]([O-])([O-])[O-]", "hERG current change (%, negative = inhibition) at 10uM": -78.7}, {"compound": "CCCCn1c(O)c(C(C)=NC(C)c2ccccc2)c(=O)[nH]c1=O", "note": "(stereo not drawn)", "hERG current change (%, negative = inhibition) at 10uM": -22.3}, {"compound": "Cc1ccc(-n2cc(CNC(C)Cn3cncn3)c(-c3ccc(F)cc3)n2)cc1", "note": "(stereo not drawn)", "hERG current change (%, negative = inhibition) at 10uM": -60.7}, {"compound": "COC(=O)CSc1nnc(-c2ccc(NS(=O)(=O)c3ccccc3)cc2)o1", "hERG current change (%, negative = inhibition) at 10uM": 9.9}, {"compound": "Cc1ccc(C#CC[N+]2(C)CCCCC2)cc1.[Br-]", "hERG current change (%, negative = inhibition) at 10uM": 14}, {"compound": "CC(=O)N1CCN(C2=NC(=O)/C(=C/c3ccc(OS(=O)(=O)c4ccccc4)cc3)S2)CC1", "hERG current change (%, negative = inhibition) at 10uM": -69.6}, {"compound": "Cc1ccc(CNC(=O)CNC(=O)c2ccc(Br)o2)cc1", "hERG current change (%, negative = inhibition) at 10uM": 5.03}, {"compound": "COc1ccc(Cl)cc1NC(=O)CN(C)C(=O)CCNC(=O)c1ccccc1OC", "hERG current change (%, negative = inhibition) at 10uM": -9.08}, {"compound": "Cc1ccc(N2C(=O)CC(Sc3ncn[nH]3)C2=O)cc1C", "note": "(stereo not drawn)", "hERG current change (%, negative = inhibition) at 10uM": 14.2}, {"compound": "CC(C(=O)O)n1cc(Cl)cn1", "note": "(stereo not drawn)", "hERG current change (%, negative = inhibition) at 10uM": 8.82}, {"compound": "CCCCOc1ccc(C(=O)C(CN2CCOCC2)c2ccccc2)cc1", "note": "(stereo not drawn)", "hERG current change (%, negative = inhibition) at 10uM": -1.42}, {"compound": "CN(Cc1ccc(F)cc1)C(=O)c1cc(COc2ccc(F)cc2F)on1", "hERG current change (%, negative = inhibition) at 10uM": 1.65}, {"compound": "CC(=O)c1ccc(NC(=O)N2CCc3ccccc3C2)cc1", "hERG current change (%, negative = inhibition) at 10uM": -0.383}]}]}
